# Bioassay records from PubChem BioAssay.
# RORgamma inh – blocks mouse ROR gamma transcriptional activity; P51450; Drosophila S2 Gal4-RORgamma UAS-luciferase reporter, 20 h; Potency, µM (titrated, usually from 53.6 µM), inactives show at the highest dose activity change, negative = inhibition, hits mostly inhibitors; hit rate 5.4% among 310,000; further: on the % scale 0 is the no-effect control and ±100 the full control effect; nearly all actives have a fitted effect of over 60% in size
# Target sequence (P51450 whole entry, looked up, the tested form may be a part): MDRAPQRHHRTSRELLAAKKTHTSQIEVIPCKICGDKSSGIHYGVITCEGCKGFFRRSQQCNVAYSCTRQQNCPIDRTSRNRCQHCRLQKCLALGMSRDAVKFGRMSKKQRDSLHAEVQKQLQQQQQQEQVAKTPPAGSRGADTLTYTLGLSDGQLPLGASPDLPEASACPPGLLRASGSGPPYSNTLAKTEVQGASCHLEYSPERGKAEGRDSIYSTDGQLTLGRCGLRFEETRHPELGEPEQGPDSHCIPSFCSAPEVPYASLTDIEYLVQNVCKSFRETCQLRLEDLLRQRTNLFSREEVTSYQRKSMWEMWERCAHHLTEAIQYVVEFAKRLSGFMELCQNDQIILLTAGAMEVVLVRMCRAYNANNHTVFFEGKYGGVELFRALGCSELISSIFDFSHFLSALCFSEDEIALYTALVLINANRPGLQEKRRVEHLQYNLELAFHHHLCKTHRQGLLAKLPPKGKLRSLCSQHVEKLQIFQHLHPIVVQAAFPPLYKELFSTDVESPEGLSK
#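 Stably transfected Drosophila Schneider cells are the test system, with ROR gamma fused to Gal4 and luciferase under UAS control; luminescence is read after 20 hr of 700 uM copper sulfate induction at ambient temperature.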
# Integrin act MD – activators of alpha7 integrin expression for muscular dystrophy. hit rate 0.064% among 350,000. Potency, µM (highest dose often 38.3 µM), without a hit: at the top dose activation, actives largely listed as activators. AID 624291. alpha7betagal myoblasts, beta-gal FDG fluorescence, 48 h;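 further: 100% = response of the positive control SU9516; nearly all actives have a fitted effect of over 60% in size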
#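 Alpha7betagal+/- myoblasts (passage 13) were plated 16-24 hr, then exposed to compounds (1:260 dilution of DMSO stock) for 48 hours at 37C. After MPER lysis, β-galactosidase reporter activity was read as FDG fluorescence (ex 480/em 540) after 30 minutes.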
# Chronic BCR inh – chronic active BCR signaling inhibition. ABC-DLBCL IkBa-CBG/CBR reporter, luminescence ratio, 4 h. Potency, µM (top dose mostly 46.1 µM), inactives show top-dose activity change, negative = inhibition, most hits filed as inhibitors. hit rate 0.05% among 340,000. AID 493014; active means well fitted inhibition curve with a large enough effect in the signal ratio, with a control signal flat, not every such curve was filed as active; inconclusive means small, poorly fitted or top-dose-only effect, or effect the other way, or a change in a side signal; the % refers to the signal ratio;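 further: plate controls were basal doxycycline-induced cells for no effect and cells given 10 µM MG132 for full effect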
#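 Concentration-response series (up to 46 uM) were applied to TMD8 dual-reporter cells for 4 h at 37C with doxycycline. Green/red ratio, after filter-overlap correction, defined %Activity; red signal alone was normalised to basal cells and zero luminescence.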
# Gal4-VP16 FLuc – inhibits Gal4-VP16 luciferase reporter, ROR gamma counter-screen; Drosophila S2 Gal4-VP16 UAS-luciferase, luminescence, 20 h; Potency, µM (doses to about 53.6 µM), for the others: at the top dose activity, negative = inhibition, actives largely listed as inhibitors; hit rate 3.5% among 310,000; AID 2546;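 further: Gal4-VP16 expression switched on by copper sulfate through the metallothionein promoter; on the % scale 0 is the no-effect control and ±100 the full control effect; nearly all actives have a fitted effect of over 50% in size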
# Mito fusion yeast – inhibitors of mitochondrial division or activators of mitochondrial fusion | Potency, µM (top dose mostly 46.1 µM), inactives show at the top dose growth rescue (activation), usual class: activators | hit rate 0.23% among 320,000 | S. cerevisiae fusion-defective mutant growth rescue, CellTiterGlo 48 h; further: % of control where 0% means no effect; nearly all actives have a fitted effect of over 45% in size
#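 Compounds are tested for their ability to restore growth of mitochondrial fusion-defective yeast strains at non-permissive 37C in YPEG medium over 48 hours. Viability is quantified by luciferase luminescence.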
# uPA generation – inhibitors of cell surface uPA generation. cell surface uPA generation assay, qHTS. Potency, µM (doses to about 38.3 µM), for inactives: at the highest dose activity change, negative = inhibition, usual class: inhibitors. hit rate 0.31% among 330,000; active means well fitted inhibition curve with a large enough effect; inconclusive means small, poorly fitted or top-dose-only effect; inactive means no such curve, though single readings can be large or run the other way; tested in mouse RAW 264.7 cells; further: on the % scale 0 is the no-effect control and ±100 the full control effect; nearly all actives have a fitted effect of over 55% in size
# Numbers without * were called inactive; ? = inconclusive; / = not tested or not shown; [ ] = another dose, or the depositor's remark. Only some compounds are listed: those with a hit (about 5.5% of all), similar ones and a draw of the others. Unless noted, the call rests on the fitted dose curve; in most records, active means well fitted curve in the direction sought with a large enough effect; inconclusive means small, poorly fitted or top-dose-only effect, or another doubt; inactive means no such curve, though single readings can be large; an effect the other way counts as inactive or inconclusive. Potency means the concentration at half of the fitted maximal effect.
SMILES,RORgamma inh,Integrin act MD,Chronic BCR inh,Gal4-VP16 FLuc,Mito fusion yeast,uPA generation
CO/N=C(\C(=O)N[C@@H]1C(=O)N2C(C(=O)O)=C(CSc3nc(=O)c(O)nn3C)CSC12)c1csc(N)n1 (stereo not given in full),/,/,/,/,-1.1%,/
CC(C)(C(=O)Nc1nccs1)c1ccccc1,-3.2%,-22.3%,?,3.3%,4.9%,-1.7%
S=C(Nc1ccc2nsnc2c1)NC1CCCCC1,2.51µM*,-32.0%,?,5.01µM*,?,0.6%
COc1ccc(SCC(c2ccccc2)N2CCN(CC(C)C)CCC2=O)cc1 (stereo not given),-13.3%,/,/,-4.1%,/,/
COC(=O)/C=C/C1c2ccccc2C(OC)C1C (stereo not given),25.1%[10 µM],/,/,-2.6%[10 µM],/,/
CCOC(=O)c1ccc2nc(Nc3nc4ccc(F)cc4s3)sc2c1,0.794µM*,15.9%,?,-18.2%,0.5%,0.1%
CSc1ccc(C(=O)C2CCCN(C(=O)c3nonc3C)C2)cc1 (stereo not given),-10.4%,-19.1%,?,0.5%,0.9%,10.2%
CCOC(=O)CN(C)C(=O)CCc1nnc(-c2ccsc2)o1,14.1µM*,-4.5%,4.4%,?,-1.2%,2.9%
COCCn1c(=S)[nH]c2cc(C(=O)N3CCc4ccccc43)ccc2c1=O,12.6µM*,12.1%[7.66 µM],?,?,-9.8%,/
Cc1cc(C)c(NC(=S)N(CCN(C)C)C(C)c2cccnc2)c(C)c1 (stereo not given),-42.8%,?,-5.2%,-2.2%[10 µM],20.0%,7.7%
CCC(C)C(NC(=O)C1CCC(C)CC1)C(=O)NCc1cccnc1 (stereo not given),-23.4%,10.6%,6.3%,-3.0%,-0.5%,2.7%
N#C/C(=C(/O)c1ccc(Br)s1)c1nc2ccccc2[nH]1,1µM*,-33.2%,?,0.0%,-0.8%,3.55µM*
CCC(C)c1ccc(O)c(NC(=O)c2cccnc2)c1 (stereo not given),0.0%,-13.6%,15.3%,1.0%,5.8%,0.8%
CC1CCN(C(c2ccccc2)c2sc3nc(-c4ccco4)nn3c2O)CC1 (stereo not given),/,/,21.6%,/,/,/
CC[C@H](C)[C@H](NC(=O)OCc1ccccc1)C(=O)OCC(=O)N1CCN(c2ccc(F)cc2)CC1,/,-46.7%,/,/,/,-11.6%
C=CCOCC(O)Cn1c(N2CCCC2)nc2c1c(=O)[nH]c(=O)n2C (stereo not given),/,20.0%,-0.8%,/,0.1%,21.6%
CC(C)CCn1c(-c2nonc2N)nc2ccccc21,10µM*,6.6%,?,?,-1.3%,-2.4%
CCOC(=O)c1c(N)sc2c1CCN(Cc1ccccc1)C2,-24.2%,/,/,10.1%,/,/
Cc1cccc(NC(=S)N/N=C(\c2ccccc2)C(C)C)c1,4.47µM*,11.1%,?,?,5.4%,-0.6%
Cc1ccc(N2CC(NC(=O)c3cccs3)CC2=O)cc1C (stereo not given),/,/,-13.3%,/,/,/
Cc1ccc2nsnc2c1NS(=O)(=O)c1c(C)ccc2nsnc12,-29.7%,-7.5%,-0.4%,7.3%,13.6%,2.5%
COc1ccc(-c2nnc(SCC(=O)Nc3nncs3)o2)cc1,7.08µM*,24.2%,-4.8%,8.91µM*,-1.2%,1.1%
CCC1(c2ccc(Cl)cc2)NC(=S)N(c2ccc(C)c(C)c2)N1 (stereo not given),?,5.9%,?,-5.2%,8.7%,6.9%
CCCCCn1c(=S)[nH]c2ncccc2c1=O,1.12µM*,2.5%,-2.1%,2.82µM*,-9.1%,-0.2%
COc1ccc(C(=O)OCC(=O)N(C)C2CCS(=O)(=O)C2)cc1S(=O)(=O)N(C)Cc1ccccc1 (stereo not given),/,27.2%,?,/,-2.3%,11.6%
SMILES,RORgamma inh,Integrin act MD,Chronic BCR inh,Gal4-VP16 FLuc,Mito fusion yeast,uPA generation
CCN(CC)c1ccc(NC(=S)NCC2CCCO2)cc1 (stereo not given),14.1µM*,-12.4%,-0.5%,12.6µM*,-1.4%,2.8%
CCN1CCCC1Cn1c(-c2ccccc2)nc2c(N(CCOC)CCOC)nc(C)nc21 (stereo not given),-20.2%,/,/,-1.7%,/,/
Cc1nn(C)c(C)c1/C=C(/C(=O)C(C)(C)C)n1cncn1,-11.8%,-56.7%,-7.4%,-9.7%,-8.9%,-16.8%
COc1ccccc1NS(=O)(=O)c1cccc(C(=O)OCc2nc3ccccc3s2)c1,37.0%,-1.6%,-2.3%,-3.3%,?,6.1%
O=C(CC1S/C(=N/N=C2CCCCCC2)NC1=O)Nc1ccccc1C(F)(F)F (stereo not given),5.62µM*,18.2%,4.7%,?,8.4%,6.9%
CC(C)(C)c1ccc(C(=O)Nc2ccc(C=C(C#N)C#N)cc2)cc1,5.01µM*,-10.1%,?,5.62µM*,-2.7%,-6.4%
S=C1SCN(Cc2ccccn2)CN1Cc1ccco1,?,-50.7%,?,-4.8%,-2.2%,?
CCOc1ccc2nc(NC(=O)C3=NN(c4ccccc4)C(=O)CC3)sc2c1,2.82µM*,3.1%,-20.9%,18.5%,-3.2%,-9.9%
Cc1ccc(NC2=NCC(Cc3ccc(Br)cc3)S2)cc1 (stereo not given),12.6µM*,-24.5%,-14.1%,?,16.2%,-1.7%
CC(C)(C)C(=O)Nc1ccc(C(=O)N/N=C/c2ccccc2OC(=O)c2ccccc2)cc1,6.31µM*,-11.1%,5.7%,?,-2.8%,-12.5%
Cc1ccc(C(=O)NC(=S)N2CC(C)OC(C)C2)cc1[N+](=O)[O-] (stereo not given),0.398µM*,-14.7%,0.0%,0.708µM*,-2.4%,/
CC[C@H](C)[C@H](NC(=O)[C@H](CC(C)C)NC(=O)[C@H](CO)NC(=O)[C@H](CCC(=O)O)NC(=O)[C@H](CC(C)C)NC(=O)[C@H](Cc1ccc(O)cc1)NC(=O)[C@H](CCCCN)NC(=O)[C@H](CCCCN)NC(=O)[C@H](C)NC(=O)[C@H](CO)NC(=O)[C@H](CC(C)C)NC(=O)[C@H](CCC(N)=O)NC(=O)CNC(=O)[C@H](CC(C)C)NC(=O)[C@H](CC(C)C)NC(=O)[C@H](CCCNC(=N)N)NC(=O)[C@H](CO)NC(=O)[C@H](Cc1ccccc1)NC(=O)[C@H](CC(=O)O)NC(=O)[C@H](CO)NC(=O)[C@@H](NC(=O)[C@H](Cc1ccccc1)NC(=O)[C@@H](NC(=O)CNC(=O)[C@H](CC(=O)O)NC(=O)[C@H](C)NC(=O)[C@@H](N)Cc1cnc[nH]1)C(C)C)[C@@H](C)O)C(N)=O,18.6%,/,/,5.2%,/,/
Cc1ccccc1Nc1nc2ccccc2n1C(C)C,10µM*,32.5%,0.0%,-4.5%,-4.6%,-5.1%
CCc1ccccc1NC(=S)N(CCN1CCOCC1)Cc1ccccc1F,15.8µM*,8.3%,-0.4%,-6.2%,-4.9%,-1.8%
Cc1ccc(S(=O)(=O)/N=C(/NC(=S)Nc2ccccc2)c2ccccc2)cc1,-34.4%,1.0%,?,3.0%,7.2%,3.5%
CCOC(=O)C1=C(C)NC(=S)NC1c1cc(C)sc1C (stereo not given),0.1%,13.2%,-0.7%,-3.2%,-1.7%,12.0%
OC(COCC(F)(F)C(F)(F)C(F)(F)C(F)F)Cn1c2ccccc2c2ccccc21 (stereo not given),?,-49.7%,?,5.01µM*,-37.1%,-1.0%
CC(=O)c1ccc(NC(=S)N2CCC(Cc3ccccc3)CC2)cc1,20.1%,-7.5%,?,-3.5%,5.1%,-2.2%
COC(=O)c1ccc2c(=O)n(CCCCCC(=O)O)c(=S)[nH]c2c1,7.08µM*,5.1%,?,14.1µM*,-1.4%,4.3%
COc1ccc(-c2cn3ccccc3n2)cc1[N+](=O)[O-],?,27.7%,?,-17.3%,-6.5%,-12.8%
O=C(Nc1ccc(Cl)cc1)Nc1cccc(C(=O)O)c1,3.16µM*,21.2%,?,1.41µM*,8.8%,-6.9%
